# PubChem BioAssay (EPA / NIEHS)
# The source made the active and inactive calls. How the source made its calls: active means hit-call score of the fitted dose curve at least 0.9, where 1 is the maximum; inactive means score below 0.9.
# What was measured:
# [1] = target: Transcription factor E2F1 (Homo sapiens) (UniProt Q01094); assay: ATG_E2F_CIS: Attagene CIS-FACTORIAL HepG2 Assay for human E2F Transcription Factor 1 (AID 2282935); settings: HepG2 Attagene cis-reporter, E2F reporter RNA transcripts; actives raise or lower the signal
# Transcription factor E2F1 (Homo sapiens), sequence (Q01094 whole entry, looked up): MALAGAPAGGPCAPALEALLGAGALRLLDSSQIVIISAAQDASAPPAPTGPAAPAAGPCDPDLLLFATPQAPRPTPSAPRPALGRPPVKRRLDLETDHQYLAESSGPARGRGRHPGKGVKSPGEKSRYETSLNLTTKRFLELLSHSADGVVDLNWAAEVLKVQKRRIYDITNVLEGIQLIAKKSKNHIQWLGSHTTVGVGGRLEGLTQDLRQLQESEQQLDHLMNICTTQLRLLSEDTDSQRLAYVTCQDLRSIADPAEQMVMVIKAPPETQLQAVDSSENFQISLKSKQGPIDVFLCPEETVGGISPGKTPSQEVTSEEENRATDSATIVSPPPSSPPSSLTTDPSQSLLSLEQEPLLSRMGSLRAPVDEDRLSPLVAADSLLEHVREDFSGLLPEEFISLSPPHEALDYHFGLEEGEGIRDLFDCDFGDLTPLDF
# In short: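 Gain or loss of reporter transcript, fitted against DMSO, reflects E2F1-driven transcription. Transiently transfected HepG2 dosed 24 h before RNA isolation. Quantified by fluorescent RT-PCR products separated by capillary electrophoresis.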
# [2] = ATG_E_Box_CIS: Attagene CIS-FACTORIAL HepG2 Assay for human Enhancer Box (E-box) (AID 2282936); settings: HepG2 E-box cis-reporter transcription, actives raise or lower the signal
# In short: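 E-box-driven reporter transcripts measured in transiently transfected HepG2 after 24 h exposure: RNA reverse-transcribed, PCR-amplified, fluorescently labelled, digested and resolved by capillary electrophoresis. Gain or loss relative to DMSO.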
# [3] = ATG_M_61_CIS: Attagene CIS-FACTORIAL HepG2 Assay for M61 Transcription Factor (Internal Marker) (AID 2282937); settings: HepG2 Attagene CIS-FACTORIAL M61 internal marker reporter; actives raise or lower the signal
# In short: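 Background-control endpoint: HepG2 cells with cis-regulated reporter constructs, 24 h exposure, reporter mRNA detected via fluorescent primer extension and capillary electrophoresis; values from bidirectional fitting with DMSO baseline.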
# [4] = ATG_EGR_CIS: Attagene CIS-FACTORIAL HepG2 Assay for human Early Growth Response 1 (EGR1) (AID 2282938); settings: HepG2 Attagene CIS-FACTORIAL EGR reporter mRNA; actives raise or lower the signal
# In short: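 Endpoint derived by bidirectional fitting versus DMSO vehicle. Method: cis-promoter reporter units transfected into HepG2, 24 h dosing, RNA isolation, RT-PCR with 6-FAM primer extension and HpaI digestion, then capillary electrophoresis fluorescence detection.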
# [5] = ATG_M_19_CIS: Attagene CIS-FACTORIAL HepG2 Assay for M19 Transcription Factor (Internal Marker) (AID 2282939); settings: HepG2 Attagene CIS-FACTORIAL M19 internal marker reporter; actives raise or lower the signal
# In short: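 Signals come from fluorescence of labelled reporter-specific PCR fragments resolved by capillary electrophoresis, following 24 h treatment of HepG2 cells transfected with cis-promoter reporter units; activity was fitted in both directions relative to DMSO.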
# [6] = ATG_ERE_CIS: Attagene CIS-FACTORIAL HepG2 Assay for Estrogen Response Element (ERE) (AID 2282940); settings: HepG2 ERE cis-reporter, Attagene RNA transcript; actives raise or lower the signal
# In short: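 Fluorescence of capillary-separated, FAM-labelled reporter cDNA fragments indicates reporter mRNA levels in HepG2 cells exposed to chemicals for 24 h. Transient transfection with cis-regulated units; data fitted in both directions against DMSO.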
# [7] = ATG_Ets_CIS: Attagene CIS-FACTORIAL HepG2 Assay for human Erythroblast Transformation Specific (ETS) (AID 2282941); settings: HepG2 ETS cis-reporter transcription, actives raise or lower the signal
# In short: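 RT-PCR/capillary electrophoresis fluorescence read-out of reporter mRNA; HepG2 transient multi-reporter transfection; 24 h compound exposure; gain or loss of signal fitted bidirectionally relative to DMSO.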
# [8] = target: Hepatocyte nuclear factor 3-beta (Homo sapiens) (UniProt Q9Y261); assay: ATG_FoxA2_CIS: Attagene CIS-FACTORIAL HepG2 Assay for human Forkhead box A2 (FOXA2) (AID 2282942); settings: HepG2 cis-reporter transcription factor activity, 24 h; actives raise or lower the signal
# Hepatocyte nuclear factor 3-beta (Homo sapiens), sequence (Q9Y261 whole entry, looked up): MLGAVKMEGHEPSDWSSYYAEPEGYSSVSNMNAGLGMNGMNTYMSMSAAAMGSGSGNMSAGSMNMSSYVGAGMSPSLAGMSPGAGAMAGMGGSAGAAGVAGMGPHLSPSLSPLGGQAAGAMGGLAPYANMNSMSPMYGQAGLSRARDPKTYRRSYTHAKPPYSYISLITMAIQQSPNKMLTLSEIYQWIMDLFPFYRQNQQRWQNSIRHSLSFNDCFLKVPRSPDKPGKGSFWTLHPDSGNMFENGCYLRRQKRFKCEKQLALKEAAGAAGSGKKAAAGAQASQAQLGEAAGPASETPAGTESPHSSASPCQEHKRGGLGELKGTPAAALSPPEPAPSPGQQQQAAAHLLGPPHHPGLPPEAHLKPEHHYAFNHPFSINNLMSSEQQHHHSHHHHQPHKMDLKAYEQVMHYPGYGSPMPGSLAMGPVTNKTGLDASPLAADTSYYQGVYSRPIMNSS
# In short: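 Measured: reporter mRNA induction or loss in HepG2 transiently carrying multiple cis-regulated reporter units, 24 h after dosing. Quantified by RT-PCR plus capillary electrophoresis, normalised to DMSO.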
# [9] = ATG_FoxO_CIS: Attagene CIS-FACTORIAL HepG2 Assay for human Forkhead box O (FoxO) (AID 2282943); settings: HepG2 Attagene cis-reporter, FoxO element, mRNA; actives raise or lower the signal
# In short: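 HepG2, transient MRTU transfection (cis element, endogenous TFs). Dose 24 h. TriZol RNA → oligo(dT) RT → PCR → 6-FAM primer extension → HpaI cut → CE. Gain/loss vs DMSO.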
# [10] = ATG_GATA_CIS: Attagene CIS-FACTORIAL HepG2 Assay for human GATA Binding Protein (AID 2282944); settings: HepG2 GATA cis-element reporter, Attagene multiplex mRNA; actives raise or lower the signal
# In short: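 After transfecting HepG2 cells with multiple cis-regulated reporter units, chemicals are dosed for 24 h; isolated RNA undergoes RT-PCR and fluorescent labeling before capillary electrophoresis, with activity expressed against DMSO.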
# [11] = ATG_GLI_CIS: Attagene CIS-FACTORIAL HepG2 Assay for human Zinc Finger Protein GLI1 (AID 2282945); settings: HepG2, Attagene cis-factorial reporter mRNA, GLI element; actives raise or lower the signal
# In short: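 Bidirectional curve fits relative to DMSO, using reporter mRNA levels from RT-PCR plus capillary electrophoresis. Cells were HepG2 transiently carrying cis-regulated reporter constructs, harvested 24 h after dosing.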
# [12] = ATG_GRE_CIS: Attagene CIS-FACTORIAL HepG2 Assay for human Glucocorticoid Response Elements (GRE) (AID 2282947); settings: HepG2 GRE cis-reporter, Attagene multiplex mRNA; actives raise or lower the signal
# In short: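 Reporter transcripts read by RT-PCR with capillary electrophoresis fluorescence after a 24 h chemical exposure of HepG2 cells transiently transfected with multiple cis-element reporter units. Gain or loss fitted against DMSO.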
# [13] = ATG_ISRE_CIS: Attagene CIS-FACTORIAL HepG2 Assay for human Interferon Regulatory Factor 1 (IRF1) binding to an Interferon-Stimulated Response Element (ISRE) (AID 2282948); settings: HepG2 ISRE cis-reporter (Attagene), mRNA transcription readout; actives raise or lower the signal
# In short: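 Read-out: fluorescent RT-PCR products resolved by capillary electrophoresis, reporting endogenous transcription factor activity via ISRE-driven reporter mRNA in transfected HepG2 cells dosed for 24 h; gain or loss fitted relative to DMSO.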
# [14] = ATG_M_32_CIS: Attagene CIS-FACTORIAL HepG2 Assay for M32 Transcription Factor (Internal Marker) (AID 2282949); settings: HepG2 Attagene cis-factorial M32 reporter, mRNA; actives raise or lower the signal;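 further: background control marker of the multiplexed CIS panel rather than a real target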
# In short: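 HepG2 transfectants (cis-regulated reporter transcription units) dosed 24 h. Reporter mRNA by RT-PCR plus CE, analysed as gain or loss relative to DMSO.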
# [15] = ATG_M_06_CIS: Attagene CIS-FACTORIAL HepG2 Assay for M06 Transcription Factor (Internal Marker) (AID 2282950); settings: HepG2 Attagene CIS-FACTORIAL M06 internal marker reporter; actives raise or lower the signal
# In short: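 HepG2 liver cells, 24 h exposure. Reporter transcripts from transfected cis-element constructs quantified by RT-PCR/capillary electrophoresis fluorescence. Bidirectional curve fit against DMSO.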
# [16] = target: Hypoxia-inducible factor 1-alpha (Homo sapiens) (UniProt Q16665); assay: ATG_HIF1a_CIS: Attagene CIS-FACTORIAL HepG2 Assay for human Hypoxia Inducible Factor 1 (HIF1A) (AID 2282951); settings: HepG2 Attagene cis-factorial HIF1a reporter transcription; actives raise or lower the signal
# Hypoxia-inducible factor 1-alpha (Homo sapiens), sequence (Q16665 whole entry, looked up): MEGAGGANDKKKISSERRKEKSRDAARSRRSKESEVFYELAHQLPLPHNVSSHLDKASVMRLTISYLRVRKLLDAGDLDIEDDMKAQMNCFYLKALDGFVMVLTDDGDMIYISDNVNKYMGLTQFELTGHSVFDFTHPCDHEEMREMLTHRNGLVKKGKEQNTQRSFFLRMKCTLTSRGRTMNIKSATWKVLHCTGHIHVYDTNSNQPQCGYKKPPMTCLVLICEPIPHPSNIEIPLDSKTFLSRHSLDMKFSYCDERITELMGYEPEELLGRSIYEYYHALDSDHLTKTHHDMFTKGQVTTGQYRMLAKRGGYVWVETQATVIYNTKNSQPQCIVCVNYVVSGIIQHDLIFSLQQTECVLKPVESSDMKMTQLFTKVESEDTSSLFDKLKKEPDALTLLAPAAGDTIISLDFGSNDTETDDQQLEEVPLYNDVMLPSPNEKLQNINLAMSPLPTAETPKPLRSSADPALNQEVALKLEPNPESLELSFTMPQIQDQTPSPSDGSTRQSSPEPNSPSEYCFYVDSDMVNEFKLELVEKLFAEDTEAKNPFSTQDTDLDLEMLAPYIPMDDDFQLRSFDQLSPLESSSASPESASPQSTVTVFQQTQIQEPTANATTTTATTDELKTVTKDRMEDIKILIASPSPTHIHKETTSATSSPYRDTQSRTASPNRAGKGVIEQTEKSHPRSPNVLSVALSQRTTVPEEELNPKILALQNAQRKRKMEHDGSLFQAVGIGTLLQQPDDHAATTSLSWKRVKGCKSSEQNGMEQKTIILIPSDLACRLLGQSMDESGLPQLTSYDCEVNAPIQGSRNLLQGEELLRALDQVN
# In short: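 Dosed 24 h, transfected HepG2 cells yielded total RNA whose reporter transcripts were RT-PCR-amplified and sized by capillary electrophoresis using fluorescent labelling; DMSO defined baseline, with gain and loss of signal both fitted.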
# [17] = target: Hepatocyte nuclear factor 6 (Homo sapiens) (UniProt Q9UBC0); assay: ATG_HNF6_CIS: Attagene CIS-FACTORIAL HepG2 Assay for human Hepatocyte Nuclear Factor 6 (HNF6) (AID 2282952); settings: HepG2 Attagene cis-factorial HNF6 reporter transcription; actives raise or lower the signal
# Hepatocyte nuclear factor 6 (Homo sapiens), sequence (Q9UBC0 whole entry, looked up, the tested form may be a part): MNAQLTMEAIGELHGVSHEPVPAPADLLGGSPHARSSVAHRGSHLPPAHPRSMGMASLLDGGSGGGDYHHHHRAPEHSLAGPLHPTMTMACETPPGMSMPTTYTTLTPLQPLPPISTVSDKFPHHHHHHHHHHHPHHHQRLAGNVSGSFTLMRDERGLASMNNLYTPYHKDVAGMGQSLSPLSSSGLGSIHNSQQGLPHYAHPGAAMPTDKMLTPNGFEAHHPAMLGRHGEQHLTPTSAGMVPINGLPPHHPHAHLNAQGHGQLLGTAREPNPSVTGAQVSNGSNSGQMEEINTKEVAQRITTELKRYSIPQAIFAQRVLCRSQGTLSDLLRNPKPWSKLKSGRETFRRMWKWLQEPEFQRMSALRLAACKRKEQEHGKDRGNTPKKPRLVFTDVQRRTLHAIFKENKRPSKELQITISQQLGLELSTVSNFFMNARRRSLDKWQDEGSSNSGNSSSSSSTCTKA
# In short: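 Readout: fluorescent reporter-transcript fragments resolved by capillary electrophoresis after RT-PCR, reflecting endogenous factor activity in transfected HepG2. Exposure 24 h. Gain or loss of signal fitted bidirectionally against DMSO.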
# [18] = target: Heat shock factor protein 1 (Homo sapiens) (UniProt Q00613); assay: ATG_HSE_CIS: Attagene CIS-FACTORIAL HepG2 Assay for human Heat Shock Transcription Factor 1 (HSE) (AID 2282953); settings: HepG2 HSE cis-reporter, Attagene RNA transcription; actives raise or lower the signal
# Heat shock factor protein 1 (Homo sapiens), sequence (Q00613 whole entry, looked up, the tested form may be a part): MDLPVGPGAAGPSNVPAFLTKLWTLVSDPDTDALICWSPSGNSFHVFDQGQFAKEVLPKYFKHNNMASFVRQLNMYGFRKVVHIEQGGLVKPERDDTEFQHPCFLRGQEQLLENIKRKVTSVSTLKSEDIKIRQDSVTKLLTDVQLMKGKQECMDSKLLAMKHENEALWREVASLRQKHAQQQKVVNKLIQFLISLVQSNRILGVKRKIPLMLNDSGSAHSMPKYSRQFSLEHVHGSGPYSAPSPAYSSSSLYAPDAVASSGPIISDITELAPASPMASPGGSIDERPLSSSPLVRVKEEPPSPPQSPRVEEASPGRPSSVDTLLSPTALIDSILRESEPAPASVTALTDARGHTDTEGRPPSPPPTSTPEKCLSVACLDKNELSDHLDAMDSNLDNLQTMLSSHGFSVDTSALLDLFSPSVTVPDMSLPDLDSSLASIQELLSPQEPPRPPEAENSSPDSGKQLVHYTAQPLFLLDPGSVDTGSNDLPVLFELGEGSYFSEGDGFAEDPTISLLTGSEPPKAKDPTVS
# In short: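 Endogenous transcription factor activity captured via cis-promoter reporter units transfected into HepG2; treatment lasted 24 h. Fluorescence intensity of reporter fragments analysed with bidirectional curve fitting, DMSO baseline.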
# [19] = ATG_MRE_CIS: Attagene CIS-FACTORIAL HepG2 Assay for human Metal Responsive Element (MRE) (AID 2282954); settings: HepG2 MRE cis-reporter transcription, Attagene multiplex; actives raise or lower the signal
# In short: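 Endogenous MRE-dependent transcription read as reporter mRNA in transiently transfected human HepG2 cells at 24 h. RNA reverse-transcribed, PCR-amplified, labelled and resolved by capillary electrophoresis; gain or loss relative to DMSO.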
# [20] = target: Bile acid receptor (Homo sapiens) (UniProt Q96RI1); assay: ATG_IR1_CIS: Attagene CIS-FACTORIAL HepG2 Assay for human Nuclear Receptor Subfamily 1 Group H Member 4 (NR1H4), IR1 submotif (AID 2282946); settings: IR1 reporter transcription, actives raise or lower the signal
# Bile acid receptor (Homo sapiens), sequence (Q96RI1 whole entry, looked up): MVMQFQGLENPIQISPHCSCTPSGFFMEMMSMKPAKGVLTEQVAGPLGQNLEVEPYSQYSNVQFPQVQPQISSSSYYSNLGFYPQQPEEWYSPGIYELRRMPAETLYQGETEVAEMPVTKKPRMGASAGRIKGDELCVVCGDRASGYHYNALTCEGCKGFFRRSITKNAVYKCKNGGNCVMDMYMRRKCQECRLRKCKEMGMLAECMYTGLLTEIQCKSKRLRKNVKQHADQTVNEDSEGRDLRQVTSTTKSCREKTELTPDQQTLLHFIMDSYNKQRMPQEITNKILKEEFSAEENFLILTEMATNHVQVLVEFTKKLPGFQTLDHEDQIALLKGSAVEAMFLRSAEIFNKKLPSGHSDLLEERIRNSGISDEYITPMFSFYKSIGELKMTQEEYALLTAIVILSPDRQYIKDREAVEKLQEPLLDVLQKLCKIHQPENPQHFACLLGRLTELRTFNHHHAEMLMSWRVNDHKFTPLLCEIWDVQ
# In short: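 HepG2 cells transiently transfected with multiplexed cis-element reporter units read endogenous transcription factor activity. After 24 h compound exposure, reporter mRNA was quantified by RT-PCR, fluorescent labelling, HpaI digestion and capillary electrophoresis; bidirectional fitting versus DMSO baseline.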
smiles,measurement,setting,value
CSC(=O)c1c(C(F)F)nc(C(F)(F)F)c(C(=O)SC)c1CC(C)C,outcome,[1],inactive
same,outcome,[2],inactive
same,outcome,[3],inactive
same,outcome,[4],inactive
same,outcome,[5],inactive
same,AC50,[6],3.83 µM (active)
same,outcome,[7],inactive
same,outcome,[8],inactive
same,outcome,[9],inactive
same,outcome,[10],inactive
same,outcome,[11],inactive
same,outcome,[12],inactive
same,outcome,[13],inactive
same,outcome,[14],inactive
same,outcome,[15],inactive
same,outcome,[16],inactive
same,outcome,[17],inactive
same,outcome,[18],inactive
same,outcome,[19],inactive
Nc1c(Cl)c(Cl)nc(C(=O)O)c1Cl,outcome,[1],inactive
same,outcome,[2],inactive
same,outcome,[3],inactive
same,outcome,[4],inactive
same,outcome,[5],inactive
same,outcome,[6],inactive
same,outcome,[7],inactive
same,outcome,[8],inactive
same,outcome,[9],inactive
same,outcome,[10],inactive
same,outcome,[11],inactive
same,outcome,[12],inactive
same,outcome,[13],inactive
same,outcome,[14],inactive
same,outcome,[15],inactive
same,outcome,[16],inactive
same,outcome,[17],inactive
same,outcome,[18],inactive
same,outcome,[19],inactive
CC1(C)CCC(=Cc2ccc(Cl)cc2)C1(O)Cn1cncn1 (configuration not stated),outcome,[1],inactive
same,outcome,[2],inactive
same,outcome,[3],inactive
same,outcome,[4],inactive
same,outcome,[5],inactive
same,outcome,[6],inactive
same,outcome,[7],inactive
same,outcome,[8],inactive
same,outcome,[9],inactive
same,outcome,[10],inactive
same,outcome,[11],inactive
same,outcome,[12],inactive
same,outcome,[13],inactive
same,outcome,[14],inactive
same,outcome,[15],inactive
same,outcome,[16],inactive
same,outcome,[17],inactive
same,outcome,[18],inactive
same,outcome,[19],inactive
CO/N=C(/C1=NOCCO1)c1ccccc1Oc1ncnc(Oc2ccccc2Cl)c1F,outcome,[1],inactive
same,outcome,[2],inactive
same,outcome,[3],inactive
same,AC50,[4],2.61 µM (active)
same,outcome,[5],inactive
same,outcome,[6],inactive
same,outcome,[7],inactive
same,outcome,[8],inactive
same,outcome,[9],inactive
same,outcome,[10],inactive
same,outcome,[11],inactive
same,outcome,[20],inactive
same,outcome,[12],inactive
same,AC50,[13],4.82 µM (active)
same,outcome,[14],inactive
same,outcome,[15],inactive
same,outcome,[16],inactive
same,outcome,[17],inactive
same,AC50,[18],17.8 µM (active)
same,AC50,[19],8.64 µM (active)
